Screening data as filed in PubChem BioAssay.
AmpC inh no det = AmpC beta-lactamase inhibition, detergent-free assay | 71,000 compounds, 1.8% hits | AID 585 | P00811 | Potency, µM (highest dose often 28.7 µM), for inactives: at the top dose activity change, negative = inhibition | AmpC nitrocefin hydrolysis, absorbance 480 nm, no detergent; note: % of control where 0% means no effect
Target sequence (P00811 whole entry, looked up): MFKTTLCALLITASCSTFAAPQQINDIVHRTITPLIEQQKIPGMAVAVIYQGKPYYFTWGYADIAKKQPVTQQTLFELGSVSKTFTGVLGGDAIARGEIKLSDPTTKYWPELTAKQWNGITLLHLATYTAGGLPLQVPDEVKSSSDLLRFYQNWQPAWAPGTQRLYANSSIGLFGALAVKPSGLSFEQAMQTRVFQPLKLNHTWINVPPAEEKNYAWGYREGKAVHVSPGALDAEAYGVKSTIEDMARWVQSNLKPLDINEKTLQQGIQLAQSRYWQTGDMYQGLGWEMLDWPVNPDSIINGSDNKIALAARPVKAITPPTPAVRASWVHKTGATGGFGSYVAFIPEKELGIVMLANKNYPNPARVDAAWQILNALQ
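Enzyme, pH 7.0 phosphate. Compound titrations were pre-incubated with AmpC for 15 min at room temperature before nitrocefin (stock 800 uM) addition; product formation was recorded at 480 nm every 20 s for 4 min.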
SmPrx2 inh = blocks S. mansoni peroxiredoxin 2 enzymatic activity. S. mansoni Prx2 activity coupled to TGR/GSH (TGR is thioredoxin glutathione reductase), NADPH fluorescence loss, qHTS. Potency, µM. 65,000 compounds, 0.07% hits. AID 448
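Enzyme mix: 100 uM NADPH, 25 nM TGR, 700 uM GSH, 50 nM Prx2 in 100 mM phosphate pH 7.4, 10 mM EDTA, 0.01% Tween-20. 15 min RT with compound; NADPH/GSH added, H2O2 starts reaction; NADPH fluorescence read 8 min.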
AmpC det inh = inhibitors of E. coli AmpC beta-lactamase with detergent; P00811; purified AmpC, nitrocefin hydrolysis with detergent; Potency, µM (series often up to 28.7 µM), inactives show at the top dose activity change, negative = inhibition; 71,000 compounds, 0.09% hits; active = well fitted curve in the direction sought with a large enough effect; inconclusive = small, poorly fitted or top-dose-only effect; note: % is set by controls: 0 for no effect and ±100 for the full control effect
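E. coli AmpC (5.3 nM) in 20 mM phosphate pH 7.0 with 0.01% Triton X-100, preincubated 15 min RT with compound; nitrocefin (2 uL of 800 uM stock) hydrolysis followed by 480 nm absorbance every 20 s over 4 min.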
LT uptake inh = blocks cellular internalization of anthrax lethal toxin. 70,000 compounds, 0.67% hits. Cells, anthrax lethal toxin internalization, FRET ratio (460/530). AID 912. Potency, µM (highest dose often 40 µM), inactives show at the highest dose activity change, negative = inhibition, hits mostly inhibitors; note: % is set by controls: 0 for no effect and ±100 for the full control effect; nearly all actives have a fitted effect of over 50% in size
Starred values were filed as active, the others as inactive; ? = inconclusive; . = not tested or not shown; [ ] = dose if it differs, or a comment. Rows were chosen to be rich in hits. Some 2.4% of all compounds tested hit in one or more screens of this group. Unless noted, calls come from the whole dose curve. Potency is the fitted concentration of half-maximal effect.

SMILES	AmpC inh no det	SmPrx2 inh	AmpC det inh	LT uptake inh
CC1=C/C(=C(/c2ccc(O)c(C)c2)c2ccccc2C(=O)O)C=CC1=O	-10%[5.75 µM]	>57	-5%[5.75 µM]	-15%[8 µM]
Cc1ccccc1CSc1nnc(C)c(=O)[nH]1	4µM*[single pt active]	>57	12%	-10%
CCC(C)NC(=O)CS(=O)Cc1nc(-c2cccc(C)c2)oc1C (stereo unspecified)	4µM*[single pt active]	>57	13%	-3%
O=C(Cn1c(=O)oc2cc(S(=O)(=O)N3CCCC3)ccc21)NCc1ccccn1	4µM*[single pt active]	>57	12%	-4%
Fc1cccc2sc(Nc3nnc(-c4ccccc4)o3)nc12	13µM*[single pt active]	>57	-1%	-2%
Cc1ccn2cc(C(=O)Nc3ccccc3N3CCOCC3)nc2c1	38%	>57	-3%	?
COc1ccccc1CNC(=O)c1cc2c(=O)n(C)c3ccccc3c2n1C	4µM*[single pt active]	>57	11%	3%
NC(=O)C[C@H](N)C(N)=O	-9%[5.75 µM]	>57	-5%[5.75 µM]	-10%[8 µM]
Cn1c(Cn2c(=O)sc3ccccc32)nnc1SCC(=O)N1CCc2ccccc21	4µM*[single pt active]	>57	12%	-4%
CCOc1ccc2ccccc2c1C(=O)N[C@@H]1C(=O)N2[C@@H]1SC(C)(C)[C@@H]2C(=O)O	0.032µM*	>57	0.05µM*	4%[3.58 µM]
c1ccc(C2CC(c3ccccc3)n3ncnc3N2)cc1 (stereo unspecified)	16%	>57	0%	7%
CC(=O)O[C@H]1C(=O)[C@]2(C)[C@H]([C@H](OC(=O)c3ccccc3)[C@@]3(O)C[C@H](OC(=O)[C@@H](O)[C@@H](NC(=O)c4ccccc4)c4ccccc4)C(C)=C1C3(C)C)[C@]1(OC(C)=O)CO[C@@H]1C[C@@H]2O	117%	>57	2%	?
CCC/C=C(\CCC)C(NS(=O)(=O)c1ccc(C(F)(F)F)cc1)c1ccc(-c2ccccc2)cc1 (stereo unspecified)	-9%	>57	-1%	-18%
Cc1c(NC(=O)C(C)N2C(=O)C3C4C=CC(C4)C3C2=O)c(=O)n(-c2ccccc2)n1C (stereo unspecified)	-8%	>57	8%	3%
Cc1ccc(/C(C#N)=C\c2cn(C)c3ccccc23)cc1	-10%	>57	-9%	7.9µM*
COc1cc2c(=O)n(-c3ccc(C)cc3)c(=O)n(CC(=O)c3ccc4c(c3)OCO4)c2cc1OC	119%	>57	-4%	5%
COc1ccc(-c2cc3ccccc3n2CC(O)CN2CCOCC2)cc1 (stereo unspecified)	144%	>57	10%	-3%
C=C[C@@H]1CN2CC[C@@H]1C[C@H]2[C@H](O)c1ccnc2ccccc12	-1%	>57	-2%	-12%
O=C(c1cccs1)N1CCN(CCc2ccccc2)CC1	10%	>57	-3%	8%
Cc1ccc2cccc(OC(=O)N(C)c3ccccc3)c2n1	33%	.	4%	16µM*
O=c1c2ccccc2sn1-c1ccc(S(=O)(=O)N2CCCC2)cc1	-6%	>57	-5%	0.13µM*
CC/C=C\CC[C@H](O)C1=CCCCC1=O	.	.	.	-4%[8 µM]
Cc1ccc(-n2nc(-c3ccc(N)cc3)cc2N)cc1	3.2µM*[single pt active]	>57	9%	?
CC(N)CN (stereo unspecified)	4%	.	12%	0%
C[C@@H]1O[C@H](OC2[C@@H](O)[C@H](O)C(O)[C@H](O)[C@H]2O)[C@@H](N)C[C@@H]1N=C(N)C(=O)O (stereo partly specified)	1%[5.75 µM]	>57	-2%[5.75 µM]	0%[8 µM]
SMILES	AmpC inh no det	SmPrx2 inh	AmpC det inh	LT uptake inh
CCOC(=O)c1c(NC(=O)c2cccs2)sc2c1CCCC2	-4%	.	11%	-21%
CC(C)CC(NS(=O)(=O)c1ccc2c(c1)oc(=O)n2C)C(=O)NC1CCCc2ccccc21 (stereo unspecified)	4µM*[single pt active]	>57	12%	-2%
CC(C)(C)NC(=O)C1CCCN(S(=O)(=O)c2cccc3cccnc23)C1 (stereo unspecified)	4µM*[single pt active]	>57	12%	-6%
Cc1c(NC(=O)CCCCCN2C(=O)C3C4C=CC(C4)C3C2=O)c(=O)n(-c2ccccc2)n1C (stereo unspecified)	2.5µM*[single pt active]	>57	11%	2%
O=S(=O)(Cl)c1ccccc1	-12%	.	12%	-3%
CCN(CCCNC(=O)C1CCCN(S(=O)(=O)c2cnc[nH]2)C1)c1ccccc1 (stereo unspecified)	4µM*[single pt active]	>57	7%	-7%
O=C(CSc1nnc(Cc2cc(=O)[nH]c(=O)[nH]2)n1-c1ccc(F)cc1)N1CCCCC1	4µM*[single pt active]	>57	9%	-5%
CCOC(=O)C1CCCN(C(=O)Cn2nc(Cc3cccnc3)c3ccccc3c2=O)C1 (stereo unspecified)	3.2µM*[single pt active]	>57	12%	2%
c1ccc(-c2ccc(-c3nc(-c4ccccn4)no3)cc2)cc1	44%	.	12%	3.2µM*
